Screening data (PubChem)
Hits are enriched below; roughly 19% of the tested compounds scored in any of these assays.
TDP1 cell CPT: qHTS for Inhibitors of human tyrosyl-DNA phosphodiesterase 1 (TDP1): qHTS in cells in presence of CPT | chicken DT40 Tdp1-/-;hTDP1 cells + 20 nM CPT, ATP luminescence, 48 h | 420,000 tested, 12% active | Potency, µM (top dose mostly 46.2 µM), inactives show at the highest dose activity change, negative = growth inhibition, most hits filed as inhibitors; further: potency means the concentration at half of the fitted maximal effect; on the % scale 0 is the no-effect control and ±100 the full control effect; nearly all actives have a fitted effect of over 55% in size
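Chicken DT40 Tdp1-/- cells stably complemented with human TDP1 were seeded at 400 cells/well in medium containing 20 nM camptothecin, exposed to pin-transferred compounds, and grown at 37 °C for at least 48 hr. Viability was read as ATP luminescence.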
IL-1B inflam inh: qHTS for Inhibitors of Inflammasome Signaling: IL-1-beta AlphaLISA Primary Screen; activity change, % at 57.5 µM; 360,000 tested, 4.7% active; THP-1 LPS/ATP IL-1B secretion, AlphaLISA, 16 h; hits give low values; in the data active means activity change below about -50%; inconclusive means mostly about -30% to -49%; further: on the % scale 0 is the no-effect control and ±100 the full control effect
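THP-1 cells pretreated 1 hr with compounds (up to 57.5 uM final), then stimulated with LPS (250 ng/mL final) plus ATP (1.25 mM final); secreted IL-1B measured by AlphaLISA after 16 hr, decreased signal indicating inhibition.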
TGFb SMAD3 inh: qHTS for Inhibitors of TGF-b. HepG2 CAGA-GFP TGF-b/SMAD3 reporter, GFP fluorescence, 18 h; TGF-beta stimulated, 500 pg/mL final. Potency, µM (highest dose often 46.1 µM), for inactives: at the top dose activity, negative = inhibition, most hits filed as inhibitors. 410,000 tested, 1.2% active. AID 588855, 2011; further: potency means the concentration at half of the fitted maximal effect; on the % scale 0 is the no-effect control and ±100 the full control effect; nearly all actives have a fitted effect of over 65% in size
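GFP signal (ex488/em500-530) from TGF-beta-stimulated HEPG2 CAGA-GFP cells, 500 pg/mL final, 18 h at 37 degrees C in DMEM plus 1% FBS, normalized to unstimulated and DMSO-stimulated controls.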
TDP1 cell noCPT: qHTS for Inhibitors of human tyrosyl-DNA phosphodiesterase 1 (TDP1): qHTS in cells in absence of CPT | Potency, µM (series often up to 46.2 µM), without a hit: top-dose activity change, negative = growth inhibition, actives largely listed as inhibitors | 420,000 tested, 15% active | DT40 Tdp1-/- hTDP1 cells, no CPT, ATP luminescence, 48 h; further: potency means the concentration at half of the fitted maximal effect; on the % scale 0 is the no-effect control and ±100 the full control effect; nearly all actives have a fitted effect of over 55% in size
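DT40 Tdp1-/-;hTDP1 cells, no CPT (DMSO vehicle only), 400 cells/well; compounds pin-transferred; ≥48 hr, 37 °C; CellTiter-Glo 30 min RT dark, luminescence read.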
HepG2 viability: qHTS for Inhibitors of TGF-b: Cytotox Counterscreen. AID 588856, 2011. 410,000 tested, 0.76% active. Potency, µM (titrated, usually from 46.1 µM), for inactives: at the highest dose activity change, negative = cytotoxicity, actives largely listed as cytotoxic. HepG2 CAGA-GFP viability, ATP luminescence, 18 h; further: potency means the concentration at half of the fitted maximal effect
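CellTiter-Glo luminescence gave cytotoxicity after 18 hours at 37 degrees C. The cells were HepG2 CAGA-GFP in 1% FBS DMEM, stimulated with 500 pg/mL TGF-beta after compound addition. %Activity was normalised to no-cell wells (complete cell-killing) and DMSO (no toxicity), and curves were fitted and classified.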
TDP1 block: qHTS Assay for Inhibitors of Tyrosyl-DNA Phosphodiesterase (TDP1) | Tyrosyl-DNA phosphodiesterase 1 (Homo sapiens), Q9NUW8 | AID 485290, 2010 | 350,000 tested, 0.28% active | Potency, µM (titrated, usually from 130 µM), for inactives: at the highest dose activity change, negative = inhibition, usual class: inhibitors | recombinant TDP1, AlphaScreen DNA substrate cleavage; further: potency means the concentration at half of the fitted maximal effect; on the % scale 0 is the no-effect control and ±100 the full control effect; nearly all actives have a fitted effect of over 40% in size
Target sequence (Q9NUW8 whole entry, looked up): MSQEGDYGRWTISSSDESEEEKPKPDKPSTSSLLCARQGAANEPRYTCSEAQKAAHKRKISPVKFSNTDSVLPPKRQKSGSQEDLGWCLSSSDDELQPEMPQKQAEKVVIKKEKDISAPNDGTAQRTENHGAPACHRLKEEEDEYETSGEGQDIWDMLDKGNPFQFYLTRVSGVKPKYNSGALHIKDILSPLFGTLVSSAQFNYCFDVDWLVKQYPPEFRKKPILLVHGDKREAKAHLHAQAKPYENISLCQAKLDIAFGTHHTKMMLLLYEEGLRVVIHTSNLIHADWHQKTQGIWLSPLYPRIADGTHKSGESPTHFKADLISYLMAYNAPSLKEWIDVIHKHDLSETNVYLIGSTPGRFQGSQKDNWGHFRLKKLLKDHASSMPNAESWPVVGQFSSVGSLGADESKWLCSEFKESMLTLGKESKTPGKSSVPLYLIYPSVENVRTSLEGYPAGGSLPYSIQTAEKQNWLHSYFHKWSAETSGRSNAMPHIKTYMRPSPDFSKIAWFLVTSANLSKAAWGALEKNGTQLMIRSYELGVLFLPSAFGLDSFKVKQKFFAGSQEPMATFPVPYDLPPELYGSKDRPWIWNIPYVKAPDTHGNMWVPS
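Recombinant human Tdp1 (E. coli-expressed, 1 nM final) preincubated with compounds 15 min at room temperature, then 5'-biotin/3'-phosphotyrosine-FITC DNA substrate (15 nM final) added for 5 min. AlphaScreen beads (10 ug/ml final) added 10 min; cleavage lowers signal.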
The depositor's hits bear a star; ? = inconclusive; / = not tested or not shown; [ ] = remark or other dose. Unless noted, the call rests on the fitted dose curve; in most records, active means well fitted curve in the direction sought with a large enough effect; inconclusive means small, poorly fitted or top-dose-only effect, or another doubt; inactive means no such curve, though single readings can be large; an effect the other way counts as inactive or inconclusive.

SMILES	TDP1 cell CPT	IL-1B inflam inh	TGFb SMAD3 inh	TDP1 cell noCPT	HepG2 viability	TDP1 block
Cc1[nH]nc2c1C(C(C)C)C(C#N)=C(N)O2 (centres undefined)	?	-87*	-6%	?	-33%	-2%
Cc1cccc(C)c1-n1nnnc1C(c1ccnc2ccccc12)N1CCN(C(=O)OCc2ccccc2)CC1 (centres undefined)	?	12	/	16µM*	/	/
O=C(Nc1ccccc1Cl)C1CC(=O)N(Cc2ccco2)C1 (centres undefined)	24%	-16	6%	3%	-2%	0%
COc1cccc(-c2ccc3ncnc(NCc4cccs4)c3c2)c1	?	/	?	?	-29%	1%
C#Cc1ccc([C@H]2C=C(C(=O)NCc3nc4ccccc4[nH]3)O[C@@H](OCC)[C@@H]2CCCO)cc1	?	?	-14%	?	-2%	/
CC(c1nccs1)N(C)C(=O)CCc1nnc(-c2ccc(-c3ccccc3)cc2)o1 (centres undefined)	15µM*	?	?	-85%	-37%	-3%
CCN(CC)CCn1c(NC(=O)c2ccccc2O)nc2ccccc21	?	51	0%	?	-15%	/
CCCCCOC(=O)c1[nH]c2c(c1C)C(=O)C(C(=O)OC)C(C)C2 (centres undefined)	9.2µM*	?	?	18µM*	-4%	4%
CC(C(=O)NC(C)(C)C)N(Cc1cccs1)C(=O)CCN1CCc2ccccc21 (centres undefined)	23µM*	20	-13%	?	-2%	3%
COc1ccc(CCNC(=O)C(C)n2nc(C)c3sc4ccccc4c3c2=O)cc1OC (centres undefined)	15µM*	/	28%	18µM*	6%	-9%
Cc1ccc(-n2nc(C(=O)N3CCCCC3C)c(=O)n(C)c2=O)cc1 (centres undefined)	-14%	/	-15%	-7%	-2%	4%
CCN(C(=O)CC(C)C)c1nnc(Cn2nnc3ccccc32)s1	?	0	-6%	21µM*	-1%	-4%
Cc1cccc(NC(=O)C2=C(O)c3ccccc3N(C)S2(=O)=O)c1	?	34	-11%	15µM*	-16%	4%
COc1cc(C2C(C#N)=C(N)OC3=C2C(=O)CC(C)(C)C3)cc([N+](=O)[O-])c1O (centres undefined)	1%	-21	-1%	27%	1%	2%
CN1CCCC(CNC(=O)c2cnn(-c3ncc4c(n3)-c3ccccc3CC4)c2C2CC2)C1 (centres undefined)	-12%[9.04 µM]	/	/	-10%	/	/
C[C@@H]1CN([C@@H](C)CO)C(=O)c2cc(NC(=O)c3ccccc3)ccc2O[C@@H](C)CCCCO[C@@H]1CN(C)Cc1ccc(C(F)(F)F)cc1	9.2µM*	?	-12%	7.3µM*	-30%	/
CCC(C)NC(=O)COc1ccc(OCc2ccccc2)cc1 (centres undefined)	?	19	-7%	26µM*	2%	-4%
COc1ccccc1N1CCN(CC(=O)Nc2cc(C)nn2-c2nc(C)cc(C)n2)CC1	4.1µM*	51	14%	3.3µM*	15%	/
Cc1ccn2c(Nc3ccc4c(c3)OCO4)c(-c3ccco3)nc2c1	23µM*	/	?	?	-24%	13%
Cc1onc(-c2ccccc2)c1C(=O)N1CCN(c2ccccc2)CC1	?	19	0%	?	-15%	4%
O=C1C(=Cc2cccc(Cl)c2)CCc2ccccc21	?	-21	?	21µM*	-49%	/
Cc1ccc2nc(N3CCN(C(=O)C4CC4)CC3)sc2c1	-1%	/	6%	-12%	2%	-8%
COc1ccc(C2CC(c3ccc4ccccc4c3OC(C)=O)=NN2C(C)=O)cc1 (centres undefined)	10µM*	-26	?	9.2µM*	-25%	1%
CC(CCc1ccccc1)NC(=O)c1nnc(Cc2ccc(Cl)cc2)o1 (centres undefined)	29µM*	-59*	-14%	?	-17%	7%
O=C1c2ccccc2C(=O)N1/N=C/c1ccc(O)c(O)c1O	4.1µM*	-1	5%	?	1%	?
SMILES	TDP1 cell CPT	IL-1B inflam inh	TGFb SMAD3 inh	TDP1 cell noCPT	HepG2 viability	TDP1 block
Cc1ccc(-c2noc(-c3cccnc3NCc3ccc(Cl)cc3)n2)cc1	-9%	/	-3%	-23%	7%	6%
O=C(C1=C[C@H](c2coc3ccccc3c2=O)C[C@H](OCCCCO)O1)N1CCN(Cc2ccc3c(c2)OCO3)CC1	21µM*	/	?	16µM*	-11%	4%
COc1ccc(NC(=O)Nc2c[nH]c(=O)[nH]c2=O)c(OC)c1	-17%	/	1%	1%	2%	-8%
O=C(NCCO)C(=O)Nc1cc2c3c(c1)CC(=O)N3CCC2	-4%	4	-2%	?	-5%	4%
CCCc1cc(=O)[nH]c(SCC(=O)N2c3ccccc3NC(=O)C2(C)C)n1	19%	6	12%	-15%	-15%	-8%
O=C(CSc1nc2ccccc2c(=O)n1-c1ccccc1)NCc1ccco1	-28%	-13	11%	?	6%	1%
CC(C)(C)OC(=O)NC1CNNC1=O (centres undefined)	-17%	21	?	3%	3%	0%
CCCCNCCOCCOc1ccc(C)cc1Br	16µM*	-25	8%	23µM*	-45%	-5%
CC1=C(c2ccc(C)cc2)S(=O)(=O)N(Cc2ccc(C(=O)NCc3cccc(C)c3)cc2)C1=O	?	/	-16%	?	0%	7%
Cc1cc(Br)c(OCc2ccc(C(=O)N/N=C/c3ccc[nH]3)cc2)c(Br)c1	?	-62*	1.1µM*	?	-95%	-2%[56.1 µM]
COc1ccc(CCC(=O)NCc2nc3cccnc3n2Cc2ccc(OC)cc2)cc1	-9%	/	-18%	-15%	-33%	4%
CC(=O)Nc1cccc(-c2ccnc3c2CC(C)(C(=O)Nc2ccc(Cl)cc2)O3)c1 (centres undefined)	1.6µM*	-20	-1%	4.1µM*	-6%	/
S=C(Nc1ccccc1)N1CCN(C/C=C/c2ccccc2)CC1	-26%	11	-25%	?	-21%	5%
